# Screening results: PubChem, several laboratories
# The list is not random: actives were taken first. Their share in the collection is about 2.1%.
# EWS-Fli inh = EWS/Fli transcriptional activity inhibition | inhibition, % at 12.6 µM | A673 NR0B1-luciferase reporter, viability-normalised | 0.67% of 350,000 active | AID 651661;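 active = mean inhibition of at least 50% after viability correction, with every replicate also passing that limit; inconclusive = mean reaches 50% but only one of two replicates passes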;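 note: firefly luciferase signal divided by Alamar Blue viability fluorescence both relative to DMSO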
# HIF-2a block = HIF-2a inhibition; 786-0 RCC cells HIF-2a reporter, luciferase luminescence, overnight; inhibition, % at 18.8 µM; 0.72% of 360,000 active;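 active = inhibition of the luminescence signal of 40% or more relative to plate controls, in a single-dose primary screen at 18.75 µM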
# PAX8 inh HTS = PAX8 transcriptional activity inhibition; RMG-I TPO-luciferase reporter, SteadyGlo, 24 h; inhibition, % at 12.6 µM; 1.2% of 360,000 active; AID 652154;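 active = mean replicate inhibition at least 60% with every replicate also reaching 60%; inconclusive = only one of the two criteria is met; inactive = mean below 60% and not all replicates reaching 60%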;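 note: luciferase light reporting Pax8 driven TPO promoter activity; plate controls were median of neutral control wells for no effect and mitoxantrone controls for full effect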
# CF NFkB block = blocks PAF-induced NF-kB reporter in cystic fibrosis cells. KKLEB NF-kB-GFP reporter, GFP fluorescence overnight. inhibition, % at 5 µM. 0.86% of 360,000 active. AID 588850;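 active = at least 50% inhibition at 5 µM, scaled per plate between neutral and stimulator controls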;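 note: PAF is a Pseudomonas aeruginosa culture filtrate used as stimulus; plate controls were PAF-stimulated DMSO wells for no effect and unstimulated DMSO wells for full effect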
# KKLEB tox = reduces viability of KKLEB cystic fibrosis airway cells. KKLEB CF airway cells viability, ATPlite luminescence, overnight; stronger effect = lower value; cells stimulated with P. aeruginosa culture filtrate. activity change (cytotoxicity), % at 5 µM. 0.36% of 360,000 active. AID 602141;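 active = corrected activity change at or below -50% at 5 µM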
# Mdm2 MdmX conf = confirmation of inhibitors of human Mdm2/MdmX interaction, set 2; inhibition, % at 8 µM; 99% of 740 active; shares compounds with HIF-2a block; SaOS-2 split-luciferase Mdm2/MdmX complementation, luminescence; AID 504601;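 active = mean inhibition of the luminescence signal across two replicates at or above 26 percent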
# Target sequence (O15151 whole entry, looked up): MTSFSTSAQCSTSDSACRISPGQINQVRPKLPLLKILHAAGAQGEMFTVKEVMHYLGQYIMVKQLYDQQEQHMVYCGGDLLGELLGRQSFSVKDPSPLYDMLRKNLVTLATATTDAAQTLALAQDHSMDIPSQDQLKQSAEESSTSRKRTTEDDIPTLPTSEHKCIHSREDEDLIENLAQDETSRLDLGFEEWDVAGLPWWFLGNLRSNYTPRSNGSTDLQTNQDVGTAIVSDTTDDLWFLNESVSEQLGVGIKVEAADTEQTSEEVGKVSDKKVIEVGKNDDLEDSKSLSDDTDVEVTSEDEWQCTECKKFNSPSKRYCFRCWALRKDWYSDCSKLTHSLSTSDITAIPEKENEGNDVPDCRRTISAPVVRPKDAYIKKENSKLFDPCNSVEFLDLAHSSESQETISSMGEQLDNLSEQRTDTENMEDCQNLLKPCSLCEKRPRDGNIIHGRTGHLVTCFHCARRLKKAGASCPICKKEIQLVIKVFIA
# Target sequence (Q00987 whole entry, looked up): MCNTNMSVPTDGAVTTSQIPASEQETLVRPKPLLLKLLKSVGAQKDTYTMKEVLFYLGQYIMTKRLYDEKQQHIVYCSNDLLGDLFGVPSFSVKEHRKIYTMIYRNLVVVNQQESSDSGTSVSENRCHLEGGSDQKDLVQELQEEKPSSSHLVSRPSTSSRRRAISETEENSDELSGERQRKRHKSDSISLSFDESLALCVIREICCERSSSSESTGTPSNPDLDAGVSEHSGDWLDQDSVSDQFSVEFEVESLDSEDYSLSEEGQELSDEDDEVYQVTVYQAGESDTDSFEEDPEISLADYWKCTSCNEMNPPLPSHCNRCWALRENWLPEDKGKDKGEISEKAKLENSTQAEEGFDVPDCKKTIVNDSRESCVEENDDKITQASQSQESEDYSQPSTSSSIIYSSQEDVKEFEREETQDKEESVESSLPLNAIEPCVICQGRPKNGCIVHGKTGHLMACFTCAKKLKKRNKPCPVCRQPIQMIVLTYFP
# HIF-2a conf = HIF-2a inhibition, single concentration confirmation; shares compounds with HIF-2a block; inhibition, % at 18.8 µM; 56% of 1,800 active; 786-0 RCC cells, HIF-2a luciferase reporter luminescence, overnight; AID 651580;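 active = mean inhibition across four replicates of at least 40 percent at the single tested concentration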
# HIF-1a counter = counter-screen for HIF-2a inhibitors: HIF-1a inhibition in MiaPaCa-2 cells; shares compounds with HIF-2a block; MiaPaCa-2 HIF-1a luciferase reporter, desferoxamine, overnight; inhibition, % at 18.8 µM; 72% of 1,800 active; AID 651589;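 active = mean inhibition of the reporter signal across four replicates at the single tested dose of 50% or more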
# * = called active by the depositor; ? = inconclusive; . = no result given; ! = not active in a repeat.
SMILES,EWS-Fli inh,HIF-2a block,PAX8 inh HTS,CF NFkB block,KKLEB tox,HIF-2a conf,HIF-1a counter,others
Cc1sc2ncnc(N3CCC(C(=O)Nc4cc(S(C)(=O)=O)ccc4Cl)CC3)c2c1C,7.8,41.4*,7.4,44.9,-1.7,-1.0,73.9*,
O=C1CC(Sc2nnnn2-c2ccccc2)C(=O)N1c1cccc(Cl)c1 (stereo not given),.,39.5,.,44.9,-14.9,.,.,
CCNC(=O)[C@@H]1[C@@H](CO)[C@@H]2Cn3c(ccc(-c4ccccc4)c3=O)[C@H]1N2C(=O)C1CC1,-10.5,.,1.0,.,.,.,.,
CCN1CCN(Cc2ccc(NC(=O)c3ccc(C)c(NC(=O)c4c[nH]c5cc(C(F)(F)F)ccc5c4=O)c3)cc2C(F)(F)F)CC1,63.3*!,67.4*!,79.8*,94.5*,-83.1*,11.1,100.9*,Mdm2 MdmX conf=102.0*
NCCCNc1nc(N)c([N+](=O)[O-])c(NC2CCCCC2)n1,29.5,47.8*,77.9*,42.2,-10.7,17.8,99.5*,
O=C1Nc2ccccc2C1Cc1ccccc1 (stereo not given),8.8,2.7,-4.2,-8.9,4.6,.,.,
COc1ccc(C(=O)Nc2ccc(OCc3ccccc3)cc2)cc1[N+](=O)[O-],.,-4.4,.,9.0,-0.2,.,.,
CC(C)(C)c1cc(/C=N/O)cc(C(C)(C)C)c1O,-2.6,42.8*,-15.9,37.7,1.4,25.7,48.9,
CCOc1ccc(OCc2cccc(C(=O)N/N=C/c3cccnc3)c2)cc1,.,71.2*,48.4,-6.6,0.7,90.4*,-52.9,
O=C(c1cc(C2CC2)nc2ccc(Br)cc12)N1N=C(C(F)F)CC1(O)C(F)F (stereo not given),.,57.2*,34.8,13.0,-14.4,35.1,65.3*,
FC(F)(F)c1ccccc1Cc1c(-c2ccco2)nc2ccc(Cl)cn12,2.9,37.3*,38.7,27.4,-17.7,1.5,64.3*,
CCCN(C)C[C@H]1OCCCC[C@@H](C)Oc2ccc(NC(=O)c3ccccc3)cc2C(=O)N([C@H](C)CO)C[C@@H]1C,5.1,.,-12.5,.,.,.,.,
CC(=O)Nc1ccc(NC2=C(Cl)C(=O)c3ccccc3C2=O)cc1,46.6,.,-6.4,.,.,.,.,Mdm2 MdmX conf=103.2*
CN1C[C@@H]2[C@H](c3ccccc31)[C@@H](CO)N2C(=O)C1CC1,-1.5,.,-4.7,.,.,.,.,
COc1ccc(NC(=O)N(C)C[C@H]2Oc3ccc(NC(=O)Nc4ccccc4)cc3C(=O)N([C@@H](C)CO)C[C@@H]2C)cc1,-13.6,.,-14.1,.,.,.,.,
O=C(Nc1nc(-c2ccc(-c3ccccc3)cc2)cs1)c1cc([N+](=O)[O-])ccc1N1CCOCC1,-14.9,62.0*,-7.9,-4.8,-5.6,-78.1,-7.2,
CCCCCCCCO,4.3,-0.1,.,8.2,0.3,.,.,
CCCCNc1nc(=S)n(-c2ccccc2)c(C)c1C(C)=O,12.1,51.0*,-4.3,7.4,1.5,-12.3,30.2,
COc1ccc(O)c(/C=N/NC(=O)c2ccc(CSc3nc(C)cc(C)n3)cc2)c1,4.1,20.6,52.5,15.1,-3.7,.,.,
Cc1ccc(N=C2N=C(N)c3ccccc32)c(C)c1,.,15.8,.,30.5,-7.6,.,.,
CNc1ccc(Br)cc(C(=O)/C=C/c2cc(OC)ccc2OC)c1=O,.,43.1*,92.1*,9.8,-12.3,95.3*,88.2*,
Cc1cc(C)cc(Cn2ncc(Cl)c(Cl)c2=O)c1,40.4,.,43.7,.,.,.,.,
COC(=O)c1ccc(/C=C2/SC(=S)N(CCCC(=O)Nc3ccccn3)C2=O)cc1,.,39.6,9.0,19.4,-10.7,.,.,
COC(=O)Cn1ccc(N(C)C)c(C#N)c1=O,10.8,12.5,.,11.9,1.6,.,.,
CCOC(=O)c1cc(-c2csc(Nc3c(C)cc(C)cc3C)n2)on1,-1.8,57.5*,-2.4,15.9,-5.2,19.1,15.8,
